{
  "source": "the supplement of paper PMC12282887",
  "system": "E. coli BW25113 marRABp lux reporter",
  "assay": "promoter activity interaction Z-score (Lux/OD deviation from empty-vector control); higher = stronger promoter induction by the compound",
  "method": "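E. coli BW25113 (wild type or ΔmarA/ΔsoxS/Δrob) carrying pTU175 luxCDABE promoter reporters was grown in LB in 384-well plates at 37°C with each of 94 compounds at 4 two-fold concentrations, in biological duplicates. Luminescence and OD600 were read every 30 min for 12 h and integrated as AUC over 8 h (0-8 h WT, 1-9 h mutants). Lux AUC was divided by OD AUC; the interaction score is the residual of a Huber robust fit of each promoter against the empty-vector control, then Z-transformed per promoter.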",
  "note": "± gives the standard deviation of the averaged measurements.",
  "data": [
    {"smiles": "CCC(C)CCCC(=O)N[C@@H](CCN)C(=O)N[C@H](C(=O)N[C@@H](CCN)C(=O)N[C@H]1CCNC(=O)[C@H]([C@@H](C)O)NC(=O)[C@H](CCN)NC(=O)[C@H](CCN)NC(=O)[C@H](CC(C)C)NC(=O)[C@@H](CC(C)C)NC(=O)[C@H](CCN)NC1=O)[C@@H](C)O", "note": "(stereo partly specified) [Colistin]", "values": [
      {"measurement": "promoter activity interaction Z-score", "setting": "0.048 µg/ml, genetic background: wild type", "result": "-0.253 ± 0.2"},
      {"measurement": "promoter activity interaction Z-score", "setting": "0.048 µg/ml, genetic background: ΔmarA", "result": "-0.196 ± 0.055"},
      {"measurement": "promoter activity interaction Z-score", "setting": "0.048 µg/ml, genetic background: Δrob", "result": "0.00109 ± 0.051"},
      {"measurement": "promoter activity interaction Z-score", "setting": "0.048 µg/ml, genetic background: ΔsoxS", "result": "0.178 ± 0.25"},
      {"measurement": "promoter activity interaction Z-score", "setting": "0.1 µg/ml, genetic background: wild type", "result": "-0.233 ± 0.24"},
      {"measurement": "promoter activity interaction Z-score", "setting": "0.1 µg/ml, genetic background: ΔmarA", "result": "-0.108 ± 0.097"},
      {"measurement": "promoter activity interaction Z-score", "setting": "0.1 µg/ml, genetic background: Δrob", "result": "-0.0851 ± 0.097"},
      {"measurement": "promoter activity interaction Z-score", "setting": "0.1 µg/ml, genetic background: ΔsoxS", "result": "0.0244 ± 0.049"},
      {"measurement": "promoter activity interaction Z-score", "setting": "0.19 µg/ml, genetic background: wild type", "result": "-0.154 ± 0.21"},
      {"measurement": "promoter activity interaction Z-score", "setting": "0.19 µg/ml, genetic background: ΔmarA", "result": "-0.0032 ± 0.049"},
      {"measurement": "promoter activity interaction Z-score", "setting": "0.19 µg/ml, genetic background: Δrob", "result": "0.0892 ± 0.15"},
      {"measurement": "promoter activity interaction Z-score", "setting": "0.19 µg/ml, genetic background: ΔsoxS", "result": "0.023 ± 0.025"},
      {"measurement": "promoter activity interaction Z-score", "setting": "0.38 µg/ml, genetic background: wild type", "result": "1.21 ± 0.13"},
      {"measurement": "promoter activity interaction Z-score", "setting": "0.38 µg/ml, genetic background: ΔsoxS", "result": 1.22}
    ]},
    {"smiles": "COc1cc(Cc2cnc(N)nc2N)cc(OC)c1OC", "note": "[Trimethoprim]", "values": [
      {"measurement": "promoter activity interaction Z-score", "setting": "0.073 µg/ml, genetic background: wild type", "result": "-0.00717 ± 0.14"},
      {"measurement": "promoter activity interaction Z-score", "setting": "0.073 µg/ml, genetic background: ΔmarA", "result": "0.354 ± 0.26"},
      {"measurement": "promoter activity interaction Z-score", "setting": "0.073 µg/ml, genetic background: Δrob", "result": "0.118 ± 0.14"},
      {"measurement": "promoter activity interaction Z-score", "setting": "0.073 µg/ml, genetic background: ΔsoxS", "result": "0.299 ± 0.38"},
      {"measurement": "promoter activity interaction Z-score", "setting": "0.15 µg/ml, genetic background: wild type", "result": "1.11 ± 0.81"},
      {"measurement": "promoter activity interaction Z-score", "setting": "0.15 µg/ml, genetic background: ΔmarA", "result": "1.71 ± 0.26"},
      {"measurement": "promoter activity interaction Z-score", "setting": "0.15 µg/ml, genetic background: Δrob", "result": "0.43 ± 0.16"},
      {"measurement": "promoter activity interaction Z-score", "setting": "0.15 µg/ml, genetic background: ΔsoxS", "result": "0.811 ± 0.45"},
      {"measurement": "promoter activity interaction Z-score", "setting": "0.29 µg/ml, genetic background: wild type", "result": "0.921 ± 0.63"},
      {"measurement": "promoter activity interaction Z-score", "setting": "0.29 µg/ml, genetic background: ΔmarA", "result": "1.36 ± 0.27"},
      {"measurement": "promoter activity interaction Z-score", "setting": "0.29 µg/ml, genetic background: Δrob", "result": "0.367 ± 0.12"},
      {"measurement": "promoter activity interaction Z-score", "setting": "0.29 µg/ml, genetic background: ΔsoxS", "result": "0.729 ± 0.19"},
      {"measurement": "promoter activity interaction Z-score", "setting": "0.58 µg/ml, genetic background: wild type", "result": "0.146 ± 0.067"},
      {"measurement": "promoter activity interaction Z-score", "setting": "0.58 µg/ml, genetic background: ΔmarA", "result": "0.423 ± 0.12"},
      {"measurement": "promoter activity interaction Z-score", "setting": "0.58 µg/ml, genetic background: Δrob", "result": "0.143 ± 0.17"},
      {"measurement": "promoter activity interaction Z-score", "setting": "0.58 µg/ml, genetic background: ΔsoxS", "result": "0.484 ± 0.068"}
    ]},
    {"smiles": "O=C(O)c1ccccc1O", "note": "[Salicylate]", "values": [
      {"measurement": "promoter activity interaction Z-score", "setting": "17.3 µg/ml, genetic background: wild type", "result": "0.135 ± 0.01"},
      {"measurement": "promoter activity interaction Z-score", "setting": "17.3 µg/ml, genetic background: ΔmarA", "result": "0.0581 ± 0.22"},
      {"measurement": "promoter activity interaction Z-score", "setting": "17.3 µg/ml, genetic background: Δrob", "result": "0.184 ± 0.16"},
      {"measurement": "promoter activity interaction Z-score", "setting": "17.3 µg/ml, genetic background: ΔsoxS", "result": "-0.0106 ± 0.075"},
      {"measurement": "promoter activity interaction Z-score", "setting": "34.5 µg/ml, genetic background: wild type", "result": "0.214 ± 0.13"},
      {"measurement": "promoter activity interaction Z-score", "setting": "34.5 µg/ml, genetic background: ΔmarA", "result": "0.401 ± 0.26"},
      {"measurement": "promoter activity interaction Z-score", "setting": "34.5 µg/ml, genetic background: Δrob", "result": "0.526 ± 0.052"},
      {"measurement": "promoter activity interaction Z-score", "setting": "34.5 µg/ml, genetic background: ΔsoxS", "result": "0.404 ± 0.12"},
      {"measurement": "promoter activity interaction Z-score", "setting": "69.1 µg/ml, genetic background: wild type", "result": "0.771 ± 0.2"},
      {"measurement": "promoter activity interaction Z-score", "setting": "69.1 µg/ml, genetic background: ΔmarA", "result": "0.666 ± 0.1"},
      {"measurement": "promoter activity interaction Z-score", "setting": "69.1 µg/ml, genetic background: Δrob", "result": "0.852 ± 0.25"},
      {"measurement": "promoter activity interaction Z-score", "setting": "69.1 µg/ml, genetic background: ΔsoxS", "result": "0.352 ± 0.1"},
      {"measurement": "promoter activity interaction Z-score", "setting": "138.1 µg/ml, genetic background: wild type", "result": "7.4 ± 0.11"},
      {"measurement": "promoter activity interaction Z-score", "setting": "138.1 µg/ml, genetic background: ΔmarA", "result": "8.571 ± 0.071"},
      {"measurement": "promoter activity interaction Z-score", "setting": "138.1 µg/ml, genetic background: Δrob", "result": "6.24 ± 1.4"},
      {"measurement": "promoter activity interaction Z-score", "setting": "138.1 µg/ml, genetic background: ΔsoxS", "result": "6.09 ± 1.6"}
    ]}
  ]
}
